Assay outcomes as filed in PubChem.
Only some compounds are listed: those with a hit (about 12% of all), similar ones and a draw of the others.
Sfp PPTase inh: blocks B. subtilis Sfp PPTase activity; Biochemical Sfp PPTase activity, qHTS; Potency, µM, inactives show largest response in the series, negative = inhibition, most hits filed as inhibitors; actives 3.5% (n = 310,000); AID 1490;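 note: the enzyme is Sfp with the accession as filed and its product quenches rhodamine fluorescence; 0% = enzyme reaction without inhibitor and -100% = no enzyme wells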
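With Hepes-Na pH 7.6 buffer containing 10 mM MgCl2, Sfp (15 nM) modified BHQ-2-YbbR (12.5 uM) using rhodamine-CoA (5 uM). Two reads 30 minutes apart at 525/598 nm yielded each well's rate.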
BAZ2B inh: blocks human BAZ2B | Potency, µM (doses to about 114 µM), for the others: at the highest dose activity change, negative = inhibition, actives largely listed as inhibitors | actives 4.4% (n = 360,000) | AlphaScreen BAZ2B-H3K14Ac peptide displacement | AID 504333; note: % is set by controls: 0 for no effect and ±100 for the full control effect; nearly all actives have a fitted effect of over 60% in size
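Protein-peptide AlphaScreen: BAZ2B 50 nM, b-H3K14Ac 50 nM, 1x PBS pH 7.4 + 0.01% Tween-20. Preincubation 30 min RT; cpd 30 min RT (top 110 uM); beads 20 min RT, light-protected.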
JMJD2A Tudor inh: blocks the human JMJD2A Tudor domain; Potency, µM (top dose mostly 114 µM), without a hit: top-dose activity change, negative = inhibition, hits mostly inhibitors; O75164; actives 4.4% (n = 390,000); AID 504339; AlphaScreen JMJD2A-Tudor / H3K4me3 peptide binding; note: % is set by controls: 0 for no effect and ±100 for the full control effect; nearly all actives have a fitted effect of over 50% in size
L3MBTL1 block: inhibitors of human L3MBTL1; Potency, µM (doses to about 57.1 µM), for inactives: at the highest dose activity, negative = inhibition, actives largely listed as inhibitors; AlphaScreen L3MBTL1–H3K9me1 peptide binding; Q9Y468; AID 485360; actives 0.66% (n = 230,000); note: % is set by controls: 0 for no effect and ±100 for the full control effect; nearly all actives have a fitted effect of over 60% in size
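AlphaScreen assay: L3MBTL1 (50 nM final) was preincubated 30 min at room temperature with biotinylated H3(1-15)K9me1 peptide (75 nM final), then 30 min with library compounds; streptavidin donor and nickel chelate acceptor beads (10 ug/mL final) added, 30 min dark.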
G9a inh: blocks human histone lysine methyltransferase G9a; Potency, µM (titrated, usually from 102 µM), without a hit: at the top dose activity, negative = inhibition, hits mostly inhibitors; Q96KQ7; G9a H3K9 monomethylation, AlphaScreen, 2 h; actives 8.8% (n = 350,000); note: % is set by controls: 0 for no effect and ±100 for the full control effect; nearly all actives have a fitted effect of over 75% in size
Target sequence (Q96KQ7 913-1193 limits assumed): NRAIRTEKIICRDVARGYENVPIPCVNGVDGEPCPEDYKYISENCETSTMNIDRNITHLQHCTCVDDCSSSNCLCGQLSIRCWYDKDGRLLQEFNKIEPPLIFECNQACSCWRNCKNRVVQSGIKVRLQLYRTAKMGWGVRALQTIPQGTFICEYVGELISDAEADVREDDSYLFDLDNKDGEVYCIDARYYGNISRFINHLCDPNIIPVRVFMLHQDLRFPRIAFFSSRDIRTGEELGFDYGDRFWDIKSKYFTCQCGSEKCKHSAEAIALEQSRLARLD
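Readings reflect AlphaScreen signal from monomethyl-H3K9 antibody detection. HMT at 20 nM; substrate b-H3K9 500 nM; cofactor SAM 20 uM; 2 h RT reaction; compounds tested as titrations in qHTS with 15 min preincubation.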
HP1b binding inh: HP1-beta chromodomain-methylated histone interaction inhibition | P83916 | AlphaScreen HP1-beta / biotin-H3K9me3 peptide binding | Potency, µM (titrated, usually from 114 µM), for inactives: at the highest dose activity change, negative = inhibition, most hits filed as inhibitors | actives 0.56% (n = 390,000) | AID 540317; note: nearly all actives have a fitted effect of over 70% in size
Target sequence (P83916 whole entry, looked up): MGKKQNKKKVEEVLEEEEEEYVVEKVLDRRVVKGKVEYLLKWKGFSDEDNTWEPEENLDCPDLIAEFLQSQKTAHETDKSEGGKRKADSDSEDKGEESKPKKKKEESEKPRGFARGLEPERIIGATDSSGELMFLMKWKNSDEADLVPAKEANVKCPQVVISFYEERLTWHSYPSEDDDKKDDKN
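Compound inhibition of the preformed complex between 50 nM HP1-beta and 50 nM biotinylated H3K9me3 peptide was read by AlphaScreen. Buffer was PBS pH 7.4 with 0.01% Tween-20. Incubations ran 30 min at room temperature, with 10 ug/mL donor/acceptor beads.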
* = called active by the depositor; ? = inconclusive; . = no result shown; [ ] = remark or other dose. Calls come from the whole dose curve; as a rule, active = well fitted curve in the direction sought with a large enough effect; inconclusive = small, poorly fitted or top-dose-only effect, or another doubt; inactive = no such curve, though single readings can be large; an effect the other way counts as inactive or inconclusive. Potency is the fitted concentration of half-maximal effect.

SMILES	Sfp PPTase inh	BAZ2B inh	JMJD2A Tudor inh	L3MBTL1 block	G9a inh	HP1b binding inh
CCC1c2ccc(C)n2CCN1C(=O)Nc1cc(Cl)ccc1OC (centres undefined)	-8.3%	-8.0%	?	5.3%[11.4 µM]	-0.9%[59 µM]	4.5%
COc1ccc(CN(C(=O)COc2ccccc2OC)C2CCS(=O)(=O)C2)cc1 (centres undefined)	.	5.1%	-1.9%	.	-5.4%[59 µM]	16.7%
CC(=O)c1cccc(NC(=O)CC(c2ccc(C)cc2)N2Cc3ccccc3C2=O)c1 (centres undefined)	.	-37.6%	-17.9%	.	-29.4%[59 µM]	1.6%
Cc1ccc2nc(-c3ccccn3)c(NC3CCCC3)n2c1	4.6%	-9.1%	44.7µM*	-1.6%	-42.9%	?
COc1ccc(N2CC(C(=O)Nc3nnc(C4CCCCC4)s3)CC2=O)cc1 (centres undefined)	1.4%	-10.7%	22.4µM*	.	-7.1%	-3.6%
O=C(COC(=O)C1CC(=O)N(Cc2ccccc2)C1)c1ccc(Br)cc1 (centres undefined)	11.0%	4.7%	-8.1%	3.1%	9.4%[59 µM]	16.2%
COc1ccc(S(=O)(=O)Nc2ccc(O)c(Sc3ncn[nH]3)c2)cc1	-6.2%	-6.7%	-14.9%	?	12.6µM*	-1.3%
Cc1[nH]c2ccccc2c1C(=O)COC(=O)c1ccccc1O	.	.	-0.7%	2.5%	.	14.7%
CC(=O)Nc1ccc(S(=O)(=O)N2CCC(n3c(C(F)(F)F)nc4cccnc43)CC2)cc1	.	3.1%	-4.2%	.	5.1%[59 µM]	9.1%
Cc1cc(/C=C2\NC(=O)NC2=O)c(C)n1-c1cccnc1	12.3%	?	-13.5%	-4.8%	?	-5.0%
Cn1c(Cc2ccccc2)nnc1SCC(=O)N1CCCCC1	7.2%	4.5%	-12.2%	10.4%	0.5%[59 µM]	27.2%
CSc1ccccc1OCc1cc(C(=O)N2CCc3[nH]cnc3C2c2ccccn2)no1 (centres undefined)	11.5%	56.2µM*	17.8µM*	.	?	?
CNC(=S)N(CCc1c(C)[nH]c2ccc(C)cc12)Cc1cccnc1	4.6%	?	-27.6%	-8.2%	79.4µM*	9.1%
COc1cc2c(cc1OC)CN(Cc1cc(OC)c3c(c1)OCO3)CC2	?	50.1µM*	8.91µM*	.	?	-9.3%
O=C(Nc1cc(S(=O)(=O)N2CCOCC2)ccc1Oc1ccc(F)cc1)C1=COCCO1	.	-0.6%	-18.4%	-7.7%	50.1µM*	10.2%
Cc1c(N2C(=O)/C(=C/C3CC=CCC3)SC2=S)c(=O)n(-c2ccccc2)n1C (centres undefined)	44.7µM*	?	-16.5%	.	-48.1%[12.7 µM]	-22.8%
CSCCC(C(=O)NCc1cccs1)N1C(=O)c2ccccc2C1=O (centres undefined)	5.1%	5.5%	-15.8%	.	8.2%[59 µM]	3.1%
COc1ccc(C)cc1NC(=O)C(Sc1nnc(Nc2cc(C)ccc2OC)s1)c1ccccc1 (centres undefined)	5.2%	-33.6%	?	-12.9%	3.55µM*	5.6%
O=[N+]([O-])c1ccc(O)c(Nc2ncnc3ccc(Br)cc23)c1	7.1%	?	-31.2%	.	?	?
CC(C)CCNC(=O)c1ccc2c(c1)NC(=O)C(CS(=O)(=O)Cc1cccc(Br)c1)N2 (centres undefined)	.	2.0%[57.1 µM]	?	.	12.6µM*	21.7%
COc1cccc(N2CCN(Cc3cccnc3)CC2)c1	-23.8%	39.8µM*	3.16µM*	-8.5%	14.1µM*	56.2µM*
COc1cc(C2CC(=O)N3CN(c4ccccc4C)CSC3=C2C#N)cc(OC)c1OC (centres undefined)	2.82µM*	?	.	-10.6%	1.41µM*	.
O=C1NC(=S)CN1c1ccccc1	5.62µM*	-21.2%	12.6µM*	6.3%	11.2µM*	?
COc1cccc(OC)c1OCc1cc(C2C3CCCC=C3C(C#N)=C(N)C2(C#N)C#N)c(C)cc1C (centres undefined)	56.2µM*	?	?	-3.6%	.	15.3%
CCCc1cc(C(=O)OC)c(NC(=O)CCCC(=O)O)s1	11.7%	-9.8%	0.7%	3.6%	-8.3%	19.4%
SMILES	Sfp PPTase inh	BAZ2B inh	JMJD2A Tudor inh	L3MBTL1 block	G9a inh	HP1b binding inh
CCOc1ccc(Nc2c3ccccc3nc3ccccc23)cc1	-11.9%	35.5µM*	-27.9%[11.4 µM]	?	31.6µM*	?
COc1ccc(OC)c(CNc2ccc3c(c2)CCC3)c1	-2.1%	?	?	.	31.6µM*	?
CC(=O)c1cccc(NC(=O)CN2C(=O)CC(c3ccc(C)cc3C)=Nc3ccccc32)c1	.	-27.7%	?	.	?	-1.9%
CN(C)c1ccc2nc3c(=O)[nH]c(=O)nc-3n(CC(O)C(O)C(O)CO)c2c1 (centres undefined)	-19.6%	39.8µM*	-30.3%	.	50.1µM*	?
CCC(Oc1ccccc1)C(=O)Nc1cc(-c2ccccc2OC)nn1-c1ccccc1 (centres undefined)	.	4.5%	-5.2%	.	-1.8%[59 µM]	29.0%[57 µM]
CN(C)S(=O)(=O)c1ccc(NC(=O)COC(=O)c2ccccn2)cc1	12.1%	?	?	4.5%	50.1µM*	16.9%
N#Cc1cc2c(=O)n3ccccc3nc2n(Cc2ccco2)c1=NC(=O)c1ccco1	39.8µM*	-12.2%	?	3.0%	?	17.3%
Cc1cc(C)cc(NC(=O)CN2CCc3ccccc3C2)c1	-8.5%	31.6µM*	39.8µM*	-5.4%	26.9%[0.501 µM]	-44.5%
CCc1ccccc1NC(=O)c1ccc(CN2C(=O)CCn3nc(C)cc32)cc1	.	0.6%	-5.9%	.	?	44.0%
C=CC(C1=CC(=O)C(OC)=CC1=O)c1ccc(OC)cc1 (centres undefined)	39.8µM*	.	.	.	.	.
CCC(=O)Nc1cc(Cl)ccc1C(=O)O	14.8%	?	79.4µM*	.	-3.6%[59 µM]	26.0%
N[C@H](C(=O)O)C(O)C(O)C(O)CO (some centres undefined)	5.2%	.	.	.	.	.
c1ccc2c(c1)OCCOCCOCCOCCO2	8.1%	.	.	.	.	.
CCN(Cc1cc(=O)n2ccsc2n1)Cc1nc2cc(OC)c(OC)cc2c(=O)[nH]1	?	3.1%	-7.4%[11.4 µM]	.	12.6µM*	11.0%
COc1ccc(C=Nc2cccc3c(=O)[nH][nH]c(=O)c23)c2ccccc12	-8.5%	-30.6%	-26.1%	.	50.1µM*	13.0%
CC(=O)N1CCc2nc3sc(C(=O)Nc4ccc(Cl)cc4F)c(N)c3c(C(F)(F)F)c2C1	.	-5.1%	3.4%	.	3.6%[59 µM]	46.7%
O=C(CN1C(=O)c2ccccc2S1(=O)=O)Nc1ncc([N+](=O)[O-])s1	.	?	3.55µM*	-13.7%	?	-23.3%
COc1cc(/C=N/NC(=S)NCCN2CCOCC2)cc(OC)c1OC	?	-15.6%	-7.7%	2.3%	-0.5%[59 µM]	8.1%
CC(C)(C)c1cc[n+](-c2nc([O-])sc2C=O)cc1	25.5%	3.8%	-17.8%	3.2%	12.5%	8.0%
O=C(O)C1C2C=CC(O2)C1C(=O)Nc1ccccc1C(F)(F)F (centres undefined)	28.2µM*	-5.6%	79.4µM*	.	3.16µM*	79.4µM*
